According to ChEMBL document CHEMBL4888484, “Replenishing the malaria drug discovery pipeline: Screening and hit evaluation of the MMV Hit Generation Library 1 (HGL1) against asexual blood stage Plasmodium falciparum ,using a nano luciferase reporter read-out” (2022):
Screen size: about 4,800 compounds; about 410 (8.5%) showed an effect of 50% or more. What follows is part of a selection rich in strong results, with near analogues and random picks from the rest.

Test system: Plasmodium falciparum
Test: Confirmatory screen in NF54 pLDH assay, in single point, at 2uM, 72h
Format: functional, Erythrocyte
Details: timepoint 72 hour

Row | SMILES | % Inhibition [%]
1 | Cc1n[nH]cc1Nc1ccnc(C(C)(C)C)n1 | 7
2 | C[C@@H](CN)N(C)c1ccnc2cc(Br)cnc12 | 96
3 | CCCC(=O)N1CCC(OC(=O)c2cnc3ccc(F)cc3c2)CC1 | -10
4 | CCCNC(=O)C[C@H](C)CC(=O)NCCc1ccc(OC)c(OC)c1 | 14
5 | O=C(CN1C=CCC=C1c1nc(-c2ccc(Br)cc2)cs1)c1ccccc1 | 46
6 | CCN(CC)c1ccc(C(=O)Nc2ccc3nc(N4CCCC4)cc(C)c3c2)cc1 | 93
7 | COc1cc(CNCCN2CCOCC2)ccc1OCc1cccc(C)c1 | 7
8 | COc1ccnc(CN2CC[C@](C)(O)[C@H](O)C2)c1 | 6
9 | Cn1nc(C(=O)NC2CCCCC2)cc1C(=O)NC1CCCCC1 | 12
10 | c1ccc(N2CCN(CCN[C@H]3CCc4cc5c(cc43)CCC5)CC2)cc1 | 9
11 | Cn1cc(CCCNc2ccc(F)cn2)cn1 | 9
12 | CC(=O)N(Cc1ccccc1)c1ccc2c(c1)nc(Cn1nc(C)cc1C)n2C | 5
13 | O=C(Nc1cnc2ccccc2c1)c1ccccc1C(=O)c1ccc(F)cc1 | 94
14 | Cc1cc(C(=O)NCc2ccncc2)no1 | -10
15 | CN(C)CCNCc1ccc(Cl)c(Cl)c1 | -14
16 | O=S1(=O)N=C(n2ccnc2)c2ccccc21 | -17

Row | SMILES | % Inhibition [%]
17 | CCC(=O)N1CCN(c2cc(Nc3ccc(C)cc3)nc(C)n2)CC1 | -1
18 | Cc1ccc(CS(=O)(=O)NC(=O)N2CCC(c3ccccc3)CC2)cc1 | 10
19 | Cc1cccc(C(=O)Nc2c(C#N)c(-c3ccccc3)c(-c3ccccc3)n2Cc2ccccc2)c1 | 13
20 | NC(=O)N1CCC[C@H]1C(=O)NC1CC(=O)N(C2CC2c2ccccc2)C1 (some centres not stated) | 8
21 | Cc1nn(C)c(NC(=O)CCc2c[nH]cn2)c1C | -7
22 | CN1CCCN(c2ccnc3ccsc23)CC1 | 39
23 | CCN1CCN(CC(=O)N2N=C(c3ccc(C)c(C)c3)C[C@H]2c2cccn2C)CC1 | 2
24 | CCc1c(C)nn(S(=O)(=O)c2ccc3ccccc3c2)c1O | -3
25 | COc1ccc(-c2nccn3cc(C(=O)NCCc4ccncc4)nc23)cc1 | 5
26 | Cc1ccccc1S(=O)(=O)NCc1nnc(C(=O)Nc2ccc(F)cc2F)s1 | 11
27 | Cn1cncc1CC(=O)Nc1ccnc(NC(=O)OC(C)(C)C)c1 | 100
28 | COc1ccnc(CN2CCC[C@H](c3nc(-c4ccccc4)c[nH]3)C2)c1OC | 82
29 | CCC1=NN2C(=NC(C(=O)O)=C[C@H]2c2ccc(O)cc2)N1 | -3
30 | COc1ccc(C(=O)Nc2ccc3c(c2)C(=O)Nc2cccnc2O3)cc1OC | 26
31 | CN1CCN(C2(CNc3ccnc4ccccc34)CCCC2)CC1 | 98
32 | Oc1cccc(CN2CCC3(CC2)C[C@H](c2ccccc2)CN(C2CC2)C3)c1 | 29
